# Many of the other results were omitted from the sample, so hits are more common in it than they were.
# KDM4E inh: qHTS Assay for Inhibitors of Human Jumonji Domain Containing 2E (JMJD2E). JMJD2E catalytic domain, FDH-coupled NADH fluorescence (FDH is formaldehyde dehydrogenase). Potency, µM (top dose mostly 57.1 µM), hits mostly inhibitors. hit rate 1.6% among 230,000; active = well fitted inhibition curve with a large enough effect, not every such curve was filed as active; inconclusive = small, poorly fitted or top-dose-only effect, or another doubt; inactive = no such curve, though single readings can be large or run the other way; note: nearly all actives have a fitted effect of over 50% in size
# BLM inh: qHTS Assay for Inhibitors of Bloom's syndrome helicase (BLM). recombinant BLM DNA unwinding, fluorescence dequenching. Potency, µM (titrated, usually from 56.1 µM), actives largely listed as inhibitors. hit rate 0.2% among 350,000. AID 2528, 2010; note: nearly all actives have a fitted effect of over 35% in size
# APE1 inh-1: qHTS Assay for Inhibitors of the Human Apurinic/apyrimidinic Endonuclease 1 (APE1). DNA repair nuclease/redox regulator APEX1 (Homo sapiens), P27695. recombinant APE1, TAMRA/BHQ-2 abasic DNA cleavage fluorescence. Potency, µM (titrated, usually from 65.8 µM), most hits filed as inhibitors. hit rate 0.35% among 350,000. AID 2517, 2012; note: nearly all actives have a fitted effect of over 55% in size
#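 Enzyme (0.75 nM final) and test compound are incubated 15 min at room temperature before adding 50 nM quenched THF abasic-site duplex. Cleavage dequenches TAMRA, followed at 525/598 nm over three reads one minute apart.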
# RECQ1 inh: qHTS Assay for Inhibitors of RecQ-Like Dna Helicase 1 (RECQ1); ATP-dependent DNA helicase Q1 (Homo sapiens), P46063; RECQ1 DNA unwinding, red fluorescence kinetic read; Potency, µM (top dose mostly 57.3 µM), most hits filed as inhibitors; hit rate 0.54% among 240,000; AID 2549, 2010; note: nearly all actives have a fitted effect of over 30% in size
#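 50 nM RECQ1T1 preincubated 15 min with compound in Tris pH 8.0 buffer with MgCl2, DTT, Tween-20 and 2.5 ug/ml poly(dI-dC); started with 200 nM TAMRA/BHQ-2 forked duplex and 2 mM ATP. Unwinding read as fluorescence (525/598 nm), two reads 2 h apart.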
# L3MBTL1 block: qHTS Assay for the Inhibitors of L3MBTL1. Lethal(3)malignant brain tumor-like protein 1 (Homo sapiens), Q9Y468. AlphaScreen L3MBTL1–H3K9me1 peptide binding. Potency, µM (titrated, usually from 57.1 µM), most hits filed as inhibitors. hit rate 0.66% among 230,000. AID 485360, 2010; note: nearly all actives have a fitted effect of over 60% in size
#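 Read-out is AlphaScreen signal from streptavidin donor and nickel chelate acceptor beads (10 ug/mL final each) bridging L3MBTL1 (50 nM) and biotinylated K9-monomethylated H3(1-15) peptide (75 nM), after 30 min compound exposure at room temperature.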
# TDP1 block: qHTS Assay for Inhibitors of Tyrosyl-DNA Phosphodiesterase (TDP1); recombinant TDP1, AlphaScreen DNA substrate cleavage; Potency, µM (doses to about 130 µM), hits mostly inhibitors; hit rate 0.28% among 350,000; note: nearly all actives have a fitted effect of over 40% in size
# Target sequence (Q9NUW8 whole entry, looked up): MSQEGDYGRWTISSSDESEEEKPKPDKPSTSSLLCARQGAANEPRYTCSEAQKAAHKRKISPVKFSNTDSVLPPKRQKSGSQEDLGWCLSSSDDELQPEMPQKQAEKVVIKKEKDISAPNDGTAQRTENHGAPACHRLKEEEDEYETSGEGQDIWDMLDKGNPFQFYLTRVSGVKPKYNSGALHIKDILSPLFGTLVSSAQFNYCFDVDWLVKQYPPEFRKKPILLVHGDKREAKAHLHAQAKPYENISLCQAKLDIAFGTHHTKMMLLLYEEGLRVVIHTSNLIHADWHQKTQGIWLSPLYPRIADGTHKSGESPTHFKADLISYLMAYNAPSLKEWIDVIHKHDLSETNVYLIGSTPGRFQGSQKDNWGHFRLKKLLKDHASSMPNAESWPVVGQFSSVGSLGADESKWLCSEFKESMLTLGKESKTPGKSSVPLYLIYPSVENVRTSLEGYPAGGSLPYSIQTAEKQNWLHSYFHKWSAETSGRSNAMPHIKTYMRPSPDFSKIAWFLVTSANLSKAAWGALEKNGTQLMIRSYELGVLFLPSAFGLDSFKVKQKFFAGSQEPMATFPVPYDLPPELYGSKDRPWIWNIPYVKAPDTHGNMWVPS
#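 Signal: AlphaScreen proximity between streptavidin donor and anti-FITC acceptor beads on intact substrate. Reaction: Tdp1 1 nM, substrate 15 nM final, 5 min RT after 15 min compound preincubation.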
# DNA dye displace: Counterscreen for APE1 Inhibitors: Fluorescent Dye Displacement Assay. shares compounds with APE1 inh-1. DNA fluorescent dye displacement counterscreen, fluorescence. Potency, µM (highest dose often 28.5 µM), usual class: inhibitors. hit rate 7% among 480;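 note: loss of thiazole orange fluorescence as the dye is displaced from duplex DNA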
# Endo IV inh: Counterscreen for APE1 Inhibitors: qHTS Assay for Inhibitors of Endonuclease IV. shares compounds with APE1 inh-1. hit rate 4% among 560. AID 2565, 2010. Potency, µM (doses to about 27.1 µM), most hits filed as inhibitors. E. coli Endo IV, fluorogenic AP-site DNA cleavage
# APE1 inh-2: Confirmation qHTS Assay for Inhibitors of the Human Apurinic/apyrimidinic Endonuclease 1 (APE1); Potency, µM (doses to about 57.1 µM), usual class: inhibitors; purified APE1, fluorogenic abasic-site DNA cleavage; shares compounds with APE1 inh-1; hit rate 44% among 750; note: nearly all actives have a fitted effect of over 30% in size
# APE1 FP inh: qHTS FP-Based Assay for Inhibitors of the Human Apurinic/apyrimidinic Endonuclease 1 (APE1). Potency, µM (series often up to 28.5 µM), usual class: inhibitors. shares compounds with APE1 inh-1. APE1 binding to TAMRA-labelled double-stranded DNA, fluorescence polarization displacement. hit rate 7% among 480
# A number is an active result; 0 = inactive; ? = inconclusive; - = not tested or not shown; ! = not confirmed by another sample; [ ] = dose if it differs, or a comment. Unless noted, calls come from the whole dose curve; as a rule, active = well fitted curve in the direction sought with a large enough effect; inconclusive = small, poorly fitted or top-dose-only effect, or another doubt; inactive = no such curve, though single readings can be large; an effect the other way counts as inactive or inconclusive.
SMILES,KDM4E inh,BLM inh,APE1 inh-1,RECQ1 inh,L3MBTL1 block,TDP1 block,others
C=C(C)C#N,-,-,0,0,-,0,
CC1=C2C3OC(=O)C(C)C3CC[C@@]2(C)C=CC1=O (stereo partly specified),0,0,?,0,0,14µM!,Endo IV inh=0;APE1 inh-2=0
c1ccc([Se]c2c(-c3ccccc3)[se]c3ccccc23)cc1,-,0,0,0,-,0,
Cc1cc(/C=C2/C(=O)NC(=O)N(Cc3ccco3)C2=O)c(C)n1-c1ccccc1,0,0,?,28µM,0,0,DNA dye displace=0;Endo IV inh=0;APE1 inh-2=?;APE1 FP inh=0
C=CC(C)=O,-,-,0,0,-,0,
Clc1cnc(Oc2ccc(Oc3ncc(Cl)cc3Cl)cc2)c(Cl)c1,0,0,0,0,-,0,Endo IV inh=0;APE1 inh-2=0
Cc1cnc2c(C(=O)O)c(Cl)ccc2c1,-,0,0,0,-,0,
O=c1c2ccccc2nc(/C=C/c2ccc(O)cc2)n1-c1cccc(O)c1,?,25µM,?,0,?,?,
CC[C@@]1(O)C(=O)OCc2c1cc1n(c2=O)Cc2cc3ccccc3nc2-1,?,0,0,0,-,0,Endo IV inh=0;APE1 inh-2=0
NC(N)=Nc1ccc2[nH]c3c(c2c1)C[C@@]1(O)[C@H]2Cc4ccc(O)c5c4[C@@]1(CCN2CC1CC1)[C@H]3O5,10µM,-,0,0,0,0,
CC(C)CCn1c(N)c(C(=O)OCC2CCCO2)c2nc3ccccc3nc21 (stereo unspecified),?,0,0,0,0,0,
O=C1NC(=O)N(c2ccc3c(c2)OCO3)C(=O)/C1=C\c1ccc(-c2ccccc2C(=O)O)o1,?,0,20µM,0,?,11µM,DNA dye displace=0;Endo IV inh=0;APE1 inh-2=10µM;APE1 FP inh=0
CN1Cc2ccccc2[C@@H]2c3cccc4[nH]cc(c34)C[C@H]21,10µM,0,?,0,-,0,DNA dye displace=0;Endo IV inh=0;APE1 inh-2=?;APE1 FP inh=0
O=C1NC(=S)NC(=O)C1=Cc1ccc2c(c1)CCN2CCCCl,?,16µM,18µM,?,-,-,
CCn1nc(/C=C/c2ccccc2)nc2c(=O)n(C)c(=O)nc1-2,0,0,0,0,0,0,
N#CC(Cl)Cl,-,-,0,0,-,0,
Cc1c(OCC(F)(F)F)ccnc1CS(=O)c1nc2ccccc2[nH]1 (stereo unspecified),14µM!,0,0,0,0,0,
C=C/C(=C/C(=O)C[C@H](C)C[C@@H](C)CC[C@H](O)[C@H](C)C(=O)C[C@@H](O)[C@H](C)[C@@H](C)OC(=O)C[C@@H](O)C1=C(C)C(=O)OC1=O)CC,-,0[12.4 µM],0[12.4 µM],0[11.5 µM],-,0[21 µM],
C=CCN1C(=O)NC(=O)/C(=C\c2ccc(-c3ccccc3[N+](=O)[O-])o2)C1=O,0,0,0,0,0,0,
Cc1cc(C)cc(OCCOc2cccc(C=C3C(=O)NC(=O)NC3=O)c2)c1,-,0,0,-,0,79µM,
CCc1c(C(=O)OC)ncc2[nH]c3cc(OC)c(OC)cc3c12,?,-,0,0,-,0,Endo IV inh=0;APE1 inh-2=0
CC(=O)CC(c1ccccc1)c1c(O)c2cc(O)ccc2oc1=O (stereo unspecified),-,0,0,0,-,0,
Oc1ccccc1O,14µM,-,28µM!,16µM!,18µM,?,Endo IV inh=0;APE1 inh-2=0
FC(Cl)(Cl)Cl,-,-,0,0,-,0,
C[C@H](CCC(=O)O)[C@H]1CC[C@@H]2[C@H]3CC[C@H]4C[C@H](O)CC[C@]4(C)[C@@H]3CC[C@@]21C,0,?,?,0,-,?,
SMILES,KDM4E inh,BLM inh,APE1 inh-1,RECQ1 inh,L3MBTL1 block,TDP1 block,others
C[C@@]12CCC3c4ccc(OS(=O)(=O)O)cc4CCC3C1CCC2O (stereo partly specified),0,0,0,0,-,0,
C=CCN1C(=O)/C(=C/c2ccc(N3CCOCC3)o2)C(=O)NC1=S,0,0,0,0,0,0,
CNCCc1ccc(O)c(O)c1,14µM,-,0,0,-,0,
COc1cccc(-n2c(/C=C/c3ccc(O)c(O)c3)nc3ccccc3c2=O)c1,32µM,0,?,0,0,0,
COc1cc(OC)c(OC)cc1/C=C1/C(=O)NC(=O)N(Cc2ccccc2)C1=O,?,0,0,0,0,0,
C/C(O)=C1\C(=O)[C@@H]2[C@H]3c4c[nH]c5cccc(c45)C[C@H]3C(C)(C)N2C1=O,-,-,0,0,-,0,
CN=C=S,-,-,0,0,-,0,
NC(=O)CI,32µM,-,0,?,-,-,
CN(C)C(=O)Cl,-,-,0,0,-,0,
O=C1NC(=O)C(=Cc2ccc(N3CCOCC3)o2)C(=O)N1,18µM,0,0,0,0,0,
CCC(Oc1ccc(Cl)cc1)C(=O)OC1CC2CCC(C1)N2C (stereo unspecified),-,-,0,0,-,0,
O=C(Nc1ccc2ccccc2c1)c1nn(C23CC4CC(CC(C4)C2)C3)cc1Br,0,0,4.5µM,0,0,0,
CC(=O)OCC1=C(C(=O)O)N2C(=O)C(NC(=O)CCCC(N)C(=O)O)C2SC1 (stereo unspecified),8.9µM,?,22µM,0,-,25µM,DNA dye displace=0;Endo IV inh=0;APE1 inh-2=0;APE1 FP inh=0
CO/N=C(\C(=O)N[C@@H]1C(=O)N2C(C(=O)O)=C(CSc3nc(=O)c(O)nn3C)CSC12)c1csc(N)n1 (stereo partly specified),?,-,10µM,?,-,7.1µM,Endo IV inh=0;APE1 inh-2=2.2µM
CCNCC,-,-,0,0,-,0,
Nc1ncnc2c1ncn2[C@@H]1O[C@H](COP(=O)(O)OP(=O)(O)OP(=O)(O)O)[C@H]2OC3(O[C@H]21)C([N+](=O)[O-])=CC(=[N+]([O-])[O-])C=C3[N+](=O)[O-] (stereo partly specified),-,0,0,0,-,0,
O=c1c(O)c(-c2ccc(O)c(O)c2)oc2c(O)c(O)cc(O)c12,2.8µM,0,?,0,-,0,Endo IV inh=0;APE1 inh-2=0.5µM
CCOC(=O)C(C)Oc1cc(C)cc2oc(=O)c3c(c12)CCCC3 (stereo unspecified),13µM,0,0,0,0,0,
CC(C)CCCC(C)C1CCC2C3CC(O)[C@@]4(O)CC(O)CC[C@@]4(C)C3CC[C@@]12C (stereo partly specified),0,0,0,0,-,0,
CC1=C[C@@H]2c3cccc4[nH]cc(c34)C[C@H]2N(C)C1,-,0,?,0,-,0,
